Experimental data taken from a collection of fitness landscapes (doi:10.1016/j.celrep.2020.107928).
Whole data set: some 81,000 sequences, median “one-hybrid fitness for binding parS DNA” near -0.17, cut for the highest 2% near 0.51. What follows is part of a selection rich in the highest values, with near analogues and random picks from the rest.

B1: Caulobacter ParB omega fusion; a variant is named by its letters at X, in order, B8GW30 (parent)
chain: MESVVVGEPGMSEGRRGLGRGLSALLGEVDAAPAQAPGEQLGGSREAPIEILQRNPDQPRRTFREEDLEDLSNSIREKGVLQPILVRPSPDTAGEYQIVAGERAWRAAQRAGLKTVPIMVRELDDLAVLEIGIIENVQRADLNVLEEALSYKVLMEKFERTQENIAQTIGKSXSHVANXMRLLXLPDEVQSYLVSGELTAXHARAIAAAADPVALAKQIIEGGLSVRETEALARKAPNLSAGKSKGGRPPRVKDTDTQALESDLSSVLGLDVSIDHRGSTGTLTITYATLEQLDDLCNRLTRGI

Variants of: B1
Assay: one-hybrid fitness for binding parS DNA (scaled: cognate 1, non-cognate 0); higher = stronger binding
Details: with parS DNA site
Summary of the method: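 Caulobacter ParB libraries with four specificity codons randomised were screened by bacterial one-hybrid selection in the E. coli USO strain, using a HIS3 reporter whose site lies 19 bp from the promoter. Selection ran for 48 hours at 37°C on M9 lacking histidine, with 0.1 mM IPTG and 5 mM 3-AT. Plasmids were Illumina-sequenced before and after selection, three replicate libraries were pooled, and variants with under 10 reads were dropped. Fitness is the log change in each variant's read ratio to wild type, rescaled against the cognate and non-cognate sites.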

one-hybrid fitness for binding parS DNA, 0.878:
RMEC

one-hybrid fitness for binding parS DNA, 0.223:
RHEQ
RKPA

one-hybrid fitness for binding parS DNA, 0.592:
RLIA

one-hybrid fitness for binding parS DNA, 0.289:
RRDY

one-hybrid fitness for binding parS DNA, 0.429:
RWSA

one-hybrid fitness for binding parS DNA, ≤ 0.2:
QLEI
RRDP
RRNP
RRDD
RRND
MPNM
LHPH
GDDG
QSME
ACRS
SHIK
VLLG
RFND
RFDP
RFNH
WGKS
RQTE
NRHC
RRSQ
RRRR
RRSK
RRRK
RRDF
RRYQ
RRYF
RRDK
SYQG
LIRC
MILL
PRDA
YSLD
WHRF
RRLQ
RRGK
RRCK
RRCQ
RRLM
RRWR
RRWM
SPPK
RSIQ
YRAT
EFSC
DTGT
LRWE
AHLK
MITC
RRPK
LTLY
RRQK
RRQF
DRHT
RRNK
RRNR
RRHR
HISY
PLCG
KSHC
TRTL
QHPL
TQMA
LYGV
STLG
RMAQ
VYHP
HINR
PLDY
PNDH
RVKP
RVVD
RVKH
EWSG
QKNH
APDA
DTGA
RPGA
PFGA
DFGA
DMGA
ETGA
NTKT
QYPA
WNKI
DLGA
DAGA
NLGA
REGA
VGER
ETLC
ETVR
LAFP
GGRS
KQSE
PDSM
LRGD
RKEQ
RMEH
RKEI
RDEC
RLEI
RPEC
RLER
LRQY
VQGR
HFMV
TEEC
FLDS
HFDS
QTWK
CLLK
TGRC
RHEF
RREP
RAER
RREH
RIER
GGWR
ITFG
ITHW
KYTR
QQLK
YTGV
RTEK
RFEI
RSED
NFEC
YRPK
DVSL
PMLT
QLTV
SPHY
KVAV
NKDH
AYAS
MADT
LSCT
RDSA
NASA
NTSA
RPSA
DTSA
DASA
CEWG
PPVE
RGTE
VPLK
LSLN
KMRA
APLY
YCRA
PHDR
INAG
NMSA
CFSA
SFSA
RESA
DLSA
DHSA
QQWL
HSTQ
QIPS
NIHV
LAFG
NNTV
SRTI
LHLI
FTFT
RKAR
RKFD
RKAK
TVYC
QLDE
GTYL
NKHA
AYMW
WTLN
CKRT
VEKG
ALQI
MAKW
GFDC
WTHF
NKRA
QRWL
LNLV
PQAL
PVGY
PLAI
DVVA
SVKA
DVKA
NVVA
ALNW
ACFK
PSMV
RPIA
VHRF
NYLC
ALEW
NIYW
RPQY
AECV
GPSG
TNDG

one-hybrid fitness for binding parS DNA, 0.28:
RRYY

one-hybrid fitness for binding parS DNA, 0.451:
RKIA

one-hybrid fitness for binding parS DNA, 0.913:
RMAT

one-hybrid fitness for binding parS DNA, 0.436:
RMAY

one-hybrid fitness for binding parS DNA, 0.565:
RRNT
RVVA

one-hybrid fitness for binding parS DNA, 0.235:
RMAW

one-hybrid fitness for binding parS DNA, 0.575:
RCSA

one-hybrid fitness for binding parS DNA, 0.712:
RKQA

one-hybrid fitness for binding parS DNA, 0.59:
RMSA

one-hybrid fitness for binding parS DNA, 0.597:
RRRT
RSGA

one-hybrid fitness for binding parS DNA, 0.206:
RMFF

one-hybrid fitness for binding parS DNA, 0.818:
RKAT

one-hybrid fitness for binding parS DNA, 0.531:
RFGA

one-hybrid fitness for binding parS DNA, 0.595:
RAGA
RASA

one-hybrid fitness for binding parS DNA, 0.256:
RRNH

one-hybrid fitness for binding parS DNA, 0.579:
RKYA

one-hybrid fitness for binding parS DNA, 0.546:
RHGA
RMQY

one-hybrid fitness for binding parS DNA, 0.376:
RLPA

one-hybrid fitness for binding parS DNA, 0.493:
RCQY

one-hybrid fitness for binding parS DNA, 0.771:
RKFT

one-hybrid fitness for binding parS DNA, 0.363:
RTPA

one-hybrid fitness for binding parS DNA, 0.515:
RHSA

one-hybrid fitness for binding parS DNA, 0.866:
RCEC

one-hybrid fitness for binding parS DNA, 0.646:
RRNS

one-hybrid fitness for binding parS DNA, 0.54:
RRST

one-hybrid fitness for binding parS DNA, 0.774:
RKRA

one-hybrid fitness for binding parS DNA, 0.731:
RREC

one-hybrid fitness for binding parS DNA, 0.727:
RFEC
RRNY

one-hybrid fitness for binding parS DNA, 0.501:
RAYY

one-hybrid fitness for binding parS DNA, 0.542:
RTIA

one-hybrid fitness for binding parS DNA, 0.954:
RFDS

one-hybrid fitness for binding parS DNA, 0.679:
RTGA

one-hybrid fitness for binding parS DNA, 0.791:
RIEC

one-hybrid fitness for binding parS DNA, 0.246:
RAEM

one-hybrid fitness for binding parS DNA, 0.604:
RRYT

one-hybrid fitness for binding parS DNA, 0.572:
RFSA

one-hybrid fitness for binding parS DNA, 0.893:
RKEC

one-hybrid fitness for binding parS DNA, 0.338:
RIEY

one-hybrid fitness for binding parS DNA, 0.393:
RMPA

one-hybrid fitness for binding parS DNA, 0.245:
RLQW

one-hybrid fitness for binding parS DNA, 0.756:
RVKA

one-hybrid fitness for binding parS DNA, 1.03:
RVVS

one-hybrid fitness for binding parS DNA, 0.547:
RKLA

one-hybrid fitness for binding parS DNA, 0.717:
RKSA

one-hybrid fitness for binding parS DNA, 0.295:
RWIA

one-hybrid fitness for binding parS DNA, 0.67:
RKHA

one-hybrid fitness for binding parS DNA, 0.583:
RSSA

one-hybrid fitness for binding parS DNA, 0.333:
RSEN

one-hybrid fitness for binding parS DNA, 0.566:
RRGT

one-hybrid fitness for binding parS DNA, 0.807:
RAEC

one-hybrid fitness for binding parS DNA, 0.648:
RRDT

one-hybrid fitness for binding parS DNA, 0.537:
RMIA

one-hybrid fitness for binding parS DNA, 0.743:
RRDS

one-hybrid fitness for binding parS DNA, 0.653:
RCGA

one-hybrid fitness for binding parS DNA, 0.617:
RLGA

one-hybrid fitness for binding parS DNA, 0.389:
RADY

one-hybrid fitness for binding parS DNA, 0.694:
RKGA

one-hybrid fitness for binding parS DNA, 0.41:
RVVN

one-hybrid fitness for binding parS DNA, 0.551:
RRQT
RCIA

one-hybrid fitness for binding parS DNA, 0.573:
RMGA

one-hybrid fitness for binding parS DNA, 0.587:
RRCT
RLSA

one-hybrid fitness for binding parS DNA, 0.984:
RFNS

one-hybrid fitness for binding parS DNA, 0.831:
RVKS

one-hybrid fitness for binding parS DNA, 0.369:
RMFM
RMEN

one-hybrid fitness for binding parS DNA, 0.296:
RIYW

one-hybrid fitness for binding parS DNA, 0.474:
RSIA

one-hybrid fitness for binding parS DNA, 0.391:
RRGM

one-hybrid fitness for binding parS DNA, 0.811:
RRNN

one-hybrid fitness for binding parS DNA, 0.211:
RKFH

one-hybrid fitness for binding parS DNA, 0.399:
RGSA

one-hybrid fitness for binding parS DNA, 0.682:
RRWT

one-hybrid fitness for binding parS DNA, 0.257:
RRDN

one-hybrid fitness for binding parS DNA, 0.593:
RRHT

one-hybrid fitness for binding parS DNA, 0.386:
RWGA

one-hybrid fitness for binding parS DNA, 0.947:
RLEC

one-hybrid fitness for binding parS DNA, 0.591:
RTSA

one-hybrid fitness for binding parS DNA, 0.552:
RARY

one-hybrid fitness for binding parS DNA, 0.354:
RFDN

one-hybrid fitness for binding parS DNA, 0.739:
RSEC

one-hybrid fitness for binding parS DNA, 0.874:
RTEC

one-hybrid fitness for binding parS DNA, 0.882:
RMFT

one-hybrid fitness for binding parS DNA, 0.414:
RTEY

one-hybrid fitness for binding parS DNA, 0.496:
RNGA

one-hybrid fitness for binding parS DNA, 0.812:
RRRY

one-hybrid fitness for binding parS DNA, 0.482:
RCNY

one-hybrid fitness for binding parS DNA, 0.623:
RRLT

one-hybrid fitness for binding parS DNA, 0.851:
RHEC

one-hybrid fitness for binding parS DNA, 0.274:
RRFY
